Experimental data reported in PubChem BioAssay (NCI).
This is part of a sample that, as a whole, favours compounds with a hit. Of some 83,000 tested, about 20% had one in any assay.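 Negative percent growth values reflect cell death: -40 means 40% of the cells present at the start died, and -100 means all died.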 Unmarked numbers belong to inactive results. The source made the active and inactive calls. Rule for the calls: active = growth percent below 10; inactive = the rest.

These molecules were tested on HL-60(TB) leukemia (assay: NCI-60 one-dose screen, 48 h (100 = growth as untreated, 0 = no growth, -100 = all killed)). Details: 10 µM unless noted.

Question: How did the growth turn out when Cc1cc(N2CCN(CC(=O)Nc3ccc4c(ccn4Cc4ccccc4)c3)CC2)nc(N2CCCCCC2)n1 was run?
Answer: 12.1%

Question: With COc1ccc(NC2=C(Br)C(=O)C(C)=C(C)C2=O)cc1 as the molecule, how does the growth read?
Answer: 11.7%

Question: CCOc1c(B(O)O)cccc1-c1nc2ccc3[nH]ncc3c2c2c1CCCC2 was tested. Which growth did it give?
Answer: 23.6%

Question: Which growth does the source give for O=C(/C=C/c1cc2ccccc2[nH]c1=O)c1ccc(Cl)cc1 here?
Answer: 11.6%

Question: CSc1nc(=S)c2nc(SC)n(-c3ccccc3)c2[nH]1 was tested. Which growth did it give?
Answer: 110%

Question: With O=[n+]1c2ccccc2n([O-])c2cc(Cl)ccc21 as the molecule, how does the growth read?
Answer: -0.993% (active)

Question: How did the growth turn out when COc1cc2c(c(OC)c1OC)CCC(c1cccc(NC(=O)c3cccc(Br)c3)c1)O2 (stereo not given) was run?
Answer: 97%

Question: How did the growth turn out when CCNC(=O)C#Cc1ccc2c(C(=Nc3ccc(CN(C)C)cc3)c3ccccc3)c(O)[nH]c2c1 was run?
Answer: -7.13% (active)

Question: With CC(C)C[C@@H](NC(=O)[C@@H](Cc1ccccc1)NC(=O)c1cnccn1)B1O[C@H]2[C@H](O)[C@@H](C(=O)NCCCC[C@@H]3NC(=O)[C@@H](Cc4ccccc4)NC(=O)[C@H](CC(=O)O)NC(=O)CNC(=O)[C@H](CCCN=C(N)N)NC3=O)O[C@@H](CN)[C@H]2O1 as the molecule, how does the growth read?
Answer: -1.86% (active)

Question: With COc1cc2cc(Oc3ccc(NC(=O)Nc4ccc(F)c(C(F)(F)F)c4)cc3)c(C)nc2cc1OCCN1CCOCC1 as the molecule, how does the growth read?
Answer: 19.3%

Question: With COc1cc(C(C)n2cc(-c3ccccc3)nn2)ccc1OC1CCCCC1 (stereo not given) as the molecule, how does the growth read?
Answer: 43.7%

Question: With CCCCCCCCCCCCCCCCCCOCC(COP(=O)([O-])OCC[N+](C)(C)C)OC (stereo not given) as the molecule, how does the growth read?
Answer: 46.4%

Question: Which growth does the source give for Fc1ccc2[nH]cc(-c3nc(-c4c[nH]c5ccncc45)cs3)c2c1 here?
Answer: -42.1% (active)

Question: For COc1cc2nccc(Oc3ccc(NC(=O)C4(C(=O)Nc5c(F)cc(F)cc5F)CC4)cc3)c2cc1Oc1ccc(N)cn1, which growth is on record?
Answer: 38.3%

Question: For CC1=NN(c2ccc(S(=O)(=O)O)cc2Cl)C(=O)C1, which growth is on record?
Answer: 143%

Question: For CN(C)C(=O)Oc1cccc([N+](C)(C)C)c1, which growth is on record?
Answer: 91%

Question: c1ccc(-n2nnnc2-c2cccc3ccccc23)cc1 was tested. Which growth did it give?
Answer: -21.8% (active)

Question: With Cc1csc(C#Cc2cncc(O)c2)n1 as the molecule, how does the growth read?
Answer: 110%

Question: Which growth does the source give for S=c1[nH]c2cc(Cl)ccc2o1 here?
Answer: 86.5%

Question: How did the growth turn out when COc1ccc(-n2nc(C)c3c(Nc4ccc(NC(=O)Nc5cccc(C(F)(F)F)c5)cc4)ncnc32)cc1 was run?
Answer: -1.99% (active)

Question: With O=C(O)c1cc(C(=O)O)cc([N+](=O)[O-])c1 as the molecule, how does the growth read?
Answer: 94.5%

Question: How did the growth turn out when CC(C)N(CCNc1nc(C(Cl)(Cl)Cl)nc2cc(Cl)ccc12)C(C)C was run?
Answer: -0.349% (active)

Question: With CCOC(=N)CC(=O)Nc1cccc(C)c1Cl as the molecule, how does the growth read?
Answer: 111%

Question: Which growth does the source give for O=Nc1c(-c2cccc([N+](=O)[O-])c2)nc2ncccn12 here?
Answer: 0.307% (active)

Question: CCCCCCCCCCCCCCCCCCOc1ccccc1CCCOP(=O)(O)OCC[N+](C)(C)C was tested. Which growth did it give?
Answer: 21.9%

Question: Which growth does the source give for COc1ccc(Nc2cc(C)nc(NCCCNc3ccnc4cc(Cl)ccc34)n2)cc1 here?
Answer: -75.7% (active)

Question: Which growth does the source give for CN1CCN(c2ccc(NC3=C(Cl)C(=O)c4ncccc4C3=O)cc2C#N)CC1 here?
Answer: -26.3% (active)

Question: With Cn1ncc(Cl)c1-c1cc(C(=O)N[C@H](CN)Cc2ccc(F)c(F)c2)oc1Cl as the molecule, how does the growth read?
Answer: -35.6% (active)

Question: Which growth does the source give for O=NN(CCCl)C(=O)Nc1ccc(NC(=O)N(CCCl)N=O)cc1 here?
Answer: 94.8%

Question: CCn1c(=O)n(C)c2c(=O)n(C)c(=O)n(C)c21 was tested. Which growth did it give?
Answer: 101%

Question: How did the growth turn out when Nc1nc(SCc2cccnc2)c2ncn(C3OC(CO)C(O)C3O)c2n1 (stereo not given) was run?
Answer: 103%

Question: N#Cc1ccc(-c2csc(Nc3ccc4nc5n(c(=O)c4c3)CCC5)n2)cc1 was tested. Which growth did it give?
Answer: 103%

Question: For CC1=C(C(=O)n2c3ccccc3c3ccccc32)C(c2cccc([N+](=O)[O-])c2)C(C(=O)n2c3ccccc3c3ccccc32)=C(C)N1, which growth is on record?
Answer: 91%

Question: For C#CCN1C(=O)/C(=c2\sc3n(c2=O)C2C(NN=3)N(CC)C(=O)N2CC)c2ccccc21 (stereo not given), which growth is on record?
Answer: -29.4% (active)

Question: How did the growth turn out when COC(=O)c1ccc(C2Nc3ccc(S(=O)(=O)Nc4ccc(C)c(C)c4)cc3C3OCCC23)cc1 (stereo not given) was run?
Answer: 59.3%

Question: For NC(=O)c1ccc(NC(=O)c2oc3ccccc3c2-c2cnn(-c3ccccc3)c2)cc1, which growth is on record?
Answer: 98.4% [50 µM]

Question: For CCCC(O)Cn1ncc(C(=O)OCC)c1NC(=O)NCc1cccc(C(F)(F)F)c1 (stereo not given), which growth is on record?
Answer: 71.2%

Question: FC(F)(F)c1ccc2c(c1)n1cnnc1c1nncn21 was tested. Which growth did it give?
Answer: 104%

Question: For CCCOC(=O)C(O)c1ccccc1 (stereo not given), which growth is on record?
Answer: 113%

Question: How did the growth turn out when COc1ccc(C2=C(c3cccc(OC)c3)C(=O)c3ccc(C)nc3C2=O)cc1 was run?
Answer: 41.1%
